Screening results (PubChem BioAssay)
Mito fusion yeast = inhibitors of mitochondrial division or activators of mitochondrial fusion; Potency, µM (highest dose often 46.1 µM), without a hit: top-dose growth rescue (activation), most hits filed as activators; S. cerevisiae fusion-defective mutant growth rescue, CellTiterGlo 48 h; 0.23% of 320,000 active; also: % of control where 0% means no effect; nearly all actives have a fitted effect of over 45% in size
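Compounds are tested for their ability to restore growth of mitochondrial fusion-defective yeast strains at non-permissive 37C in YPEG medium over 48 hours. Viability is quantified by luciferase luminescence.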
AT treatment = candidate therapy for ataxia-telangiectasia | F2112 A-T fibroblasts, KAP-1 phosphorylation AlphaLISA; neocarzinostatin DNA damage 30 min before lysis | Potency, µM (highest dose often 57.5 µM), for inactives: top-dose activation, usual class: activators | 0.19% of 320,000 active; also: % of control where 0% means no effect; nearly all actives have a fitted effect of over 45% in size
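hTERT-immortalized A-T patient fibroblasts (F2112), 500 cells/well in OPTI-MEM, 1% FBS, got compounds for 60 min, then NCS for 30 min at 37C. Lysates were then assayed for phospho-KAP-1 by AlphaLISA (anti-pKAP1 donor, anti-KAP1 acceptor beads), 6 hr at 25C.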
GALK inhibitor = blocks human galactokinase activity. AID 1868. 0.007% of 270,000 active. P51570. Purified GALK, Kinase-Glo residual ATP luminescence. Potency, µM (doses to about 57.5 µM), inactives show at the highest dose activity change, negative = inhibition, hits mostly inhibitors; also: % is scaled to controls: 0 for no effect and ±100 for the full control effect
Target sequence (P51570 whole entry, looked up): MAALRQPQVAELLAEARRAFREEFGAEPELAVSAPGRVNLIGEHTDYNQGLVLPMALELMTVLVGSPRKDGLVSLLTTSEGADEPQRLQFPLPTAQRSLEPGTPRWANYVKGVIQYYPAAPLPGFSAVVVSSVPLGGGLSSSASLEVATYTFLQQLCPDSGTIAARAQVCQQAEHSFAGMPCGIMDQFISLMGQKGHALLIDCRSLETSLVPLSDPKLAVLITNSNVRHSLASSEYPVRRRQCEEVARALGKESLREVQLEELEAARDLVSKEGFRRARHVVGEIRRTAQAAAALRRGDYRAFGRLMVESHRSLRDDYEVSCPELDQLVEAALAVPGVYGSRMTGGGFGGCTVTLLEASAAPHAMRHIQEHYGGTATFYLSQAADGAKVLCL
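The enzyme phosphorylates galactose (100 uM) using ATP (35 uM); inhibition is detected as higher residual ATP, quantified by bioluminescence after 1 h reaction at room temperature, pH 8.0.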
a7 integrin act = activators of alpha7 integrin expression for muscular dystrophy | 0.064% of 350,000 active | Potency, µM (series often up to 38.3 µM), for inactives: at the highest dose activation, hits mostly activators | alpha7betagal myoblasts, beta-gal FDG fluorescence, 48 h;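 also: 100% = response of the positive control SU9516; nearly all actives have a fitted effect of over 60% in size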
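alpha7betagal+/- myoblasts (passage 13, 250/well) treated 48 h at 37C with compounds at 1:260 dilution of DMSO stock. Lysed, then beta-galactosidase activity read as FDG fluorescence (ex 480/em 540) after 30 min, with pre-read for autofluorescence.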
ASM inhibitor = human S-ASM enzyme inhibition | 0.006% of 340,000 active | placental ASM, HMU-PC fluorogenic substrate, 60 min | Potency, µM (series often up to 57.5 µM), inactives show at the highest dose activity change, negative = inhibition, actives largely listed as inhibitors | AID 504937
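Human placenta-derived ASM preincubated with compound 10 min at room temperature, then reacted with 9 uM (final) fluorogenic HMU-PC substrate for 60 min at 37 C. Stop solution raises pH to 10; fluorescence read at Ex 386/Em 447 nm.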
PTAP TSG101 blk = blocks PTAP/TSG101 interaction to inhibit HIV-1 budding. Potency, µM (titrated, usually from 115 µM), inactives show at the highest dose activity change, negative = inhibition, usual class: inhibitors. 340,000 tested, under 10 active. AID 493005. Fluorescence polarization, FITC-PTAP peptide / Tsg101 binding. Q99816; active = well fitted inhibition curve with a large enough effect in the main read-out, with a control signal flat, not every such curve was filed as active; inconclusive = small, poorly fitted or top-dose-only effect, or effect the other way, or a change in a side signal; inactive = no such curve, though single readings can be large or run the other way; also: % of control where 0% means no effect
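Fluorescence anisotropy tracks displacement of a FITC-tagged PTAP peptide (50 nM) from the Tsg101 binding domain (10 uM), following a 20 min room-temperature incubation at pH 7.5.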
An asterisk follows results filed as active; ? = inconclusive; / = no result shown. Compounds with a hit are over-represented: about 0.46% of the library has one in this group of screens. Unless noted, calls follow the shape of the dose curve; as a rule, active = well fitted curve in the direction sought with a large enough effect; inconclusive = small, poorly fitted or top-dose-only effect, or another doubt; inactive = no such curve, though single readings can be large; an effect the other way counts as inactive or inconclusive. Potency is read from the fitted curve at half-maximal effect.

SMILES	Mito fusion yeast	AT treatment	GALK inhibitor	a7 integrin act	ASM inhibitor	PTAP TSG101 blk
Fc1ccc(NC(=S)N/N=C/c2ccc(F)c(F)c2)cc1	-14.8%	0.7%	7.7%	-20.0%	-3.6%	-0.8%
CCCCN(C1CCS(=O)(=O)C1)S(=O)(=O)c1cc(C)ccc1C (stereo not drawn)	0.4%	3.5%	/	-24.2%	2.4%	-0.5%
Fc1ccc(/C=N/NC(=S)Nc2ccc(Cl)cc2Cl)cc1	0.3%	7.08µM*	2.3%	-11.1%	2.0%	-0.1%
CCN1CCN(CC(=O)Nc2ccc(C(C)=O)cc2)CC1	5.7%	4.47µM*	5.6%	?	1.4%	0.4%
O=C1Cc2ccccc2Sc2ccccc21	-0.7%	2.7%	-0.5%	-3.9%	-3.3%	-2.2%
CC(C)n1ncc2c(C(=O)Nc3cccc(C#N)c3)cc(C3CC3)nc21	15.8µM*	19.1%	/	1.4%	-7.7%	-2.5%
Cc1ccc2c(c1)Sc1ccccc1CC2=O	-7.2%	39.8µM*	-0.3%	-7.3%	-2.7%	1.7%
O=C(CNC(=O)c1cccc(F)c1)N/N=C/c1cc(Br)ccc1OCc1ccccc1	3.2%	1.0%	1.5%	10µM*	-17.0%	-5.8%
O=C(CNC(=O)c1ccccc1F)N/N=C/c1cc(Br)ccc1OCc1ccccc1	20.0%	8.1%	-0.2%	0.0%	-5.1%	-4.1%
O=C(CCc1ccccc1)c1nnc(-c2ccccc2)o1	17.5%	-0.5%	0.5%	10µM*	-2.7%	-0.6%
